According to PubChem BioAssay AID2546 (National Center for Advancing Translational Sciences (NCATS), 2010):
Hit rate of the full screen: of about 310,000 compounds, about 11,000 (3.5%) were called active. Another 8% or so got no clear call; they are omitted. The entries come from a sample that favours actives as a whole. A number with no mark means an inactive call. Calls come from the whole dose curve; as a rule, active = well fitted inhibition curve with a large enough effect; inconclusive = small, poorly fitted or top-dose-only effect, or effect the other way; inactive = flat fitted curve, though single readings scatter.

Test: VP16 counterscreen qHTS for inhibitors of ROR gamma transcriptional activity;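 note: Gal4-VP16 expression switched on by copper sulfate through the metallothionein promoter; nearly all actives have a fitted effect of over 50% in size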
Details: Drosophila S2 Gal4-VP16 UAS-luciferase, luminescence, 20 h; series mostly up to 53.6 µM; activity, negative = inhibition: at the top concentration
% is set by controls: 0 for no effect and ±100 for the full control effect; potency is the fitted concentration of half-maximal effect.

Row | Structure (SMILES) | activity, negative = inhibition | Potency
1 | CC(=O)N1CCCc2cc(S(=O)(=O)N3CCCC(C(=O)NCc4ccc(Cl)cc4)C3)ccc21 (stereo unspecified) | -0.363% | 
2 | CCOC(=O)c1ccc(NC(=O)Cc2cccs2)cc1 | 3.14% | 
3 | CC(=N\NC(=O)c1cc(Br)ccc1O)/C(=N/O)C(=O)Nc1ccccc1 |  | 11.2 µM (active)
4 | CC1CCCN(S(=O)(=O)c2ccc(C(=O)Nc3nnc(-c4ccncc4)o3)cc2)C1 (stereo unspecified) | -10.1% | 
5 | S=C(Nc1cccc(Cl)c1)Nc1ccc2cn[nH]c2c1 | -2.76% | 
6 | CCN(CC)C(=O)COc1coc(CN2CCN(Cc3ccccc3)CC2)cc1=O | 2.76% | 
7 | Cc1cccc(NC(=S)NCc2ccc3[nH]c4c(c3c2)CCCC4)c1 |  | 7.08 µM (active)
8 | CCCNC(=S)N1CCC(NC(=O)c2ccc(OC)cc2)CC1 | -0.164% | 
9 | COc1ccc(C(=O)N2CCCC(C(=O)c3ccccc3OC)C2)cc1OC (stereo unspecified) | 2.57% | 
10 | O=C(COc1ccccc1Cl)N1CCCCCCC1 | -6.99% | 
11 | CSCC[C@H](NC(=O)N1CCn2c1nc1ccccc12)C(=O)NC1CCCCC1 | 0.703% | 
12 | Cc1cc(C(=O)N/N=C/c2ccccn2)c2ccccc2n1 | 1.06% | 
13 | COC(=O)Cc1ccc(Oc2ncc(C(F)(F)F)cc2Cl)cc1 | 5.94% | 
14 | CCOC(=O)C(C)n1cnc2c(nnn2-c2cccc(OC)c2)c1=O (stereo unspecified) | 25.9% | 
15 | CC(C)Oc1ccc(CCc2n[nH]c(=S)n2Cc2ccccc2)cc1 |  | 15.8 µM (active)
16 | COc1ccccc1Oc1ccc(S(=O)(=O)Nc2cccnc2)cc1 |  | 17.8 µM (active)
17 | Cc1cc(/C=N/Nc2ccc([N+](=O)[O-])cn2)c(C)n1-c1cccc(C(=O)O)c1 | 15.8% | 
18 | CC(C)c1c(C(=O)N/N=C/c2ccc(-c3ccccc3)cc2)nnn1-c1nonc1N | -8.19% | 
19 | COc1ccccc1CNC(=O)c1ccc(N(C)S(=O)(=O)c2ccc(C)cc2)cc1 | -4.62% | 
20 | COc1ccc(CCNC(=O)CSCc2ccc(Br)cc2)cc1OC | 1.85% | 
21 | Cc1c(CC(=O)NCC(=O)NCC(=O)O)c(=O)oc2cc3oc4c(c3cc12)CCCC4 | -3.98% | 
22 | COc1ccc(NC(=O)N2CCC(Cc3ccccc3)CC2)cc1 | 4.74% | 
23 | Cc1cccc(C(=O)c2cccc(C)c2)c1 | -10.7% | 
24 | O=C1OC2(CCCCC2)CC2=C1C1O[C@](c3ccsc3)(Cc3ccccc31)O2 | -4.71% [at 10 µM] | 
25 | O=C(NCc1ccccn1)c1cc(-c2ccccc2Cl)on1 | 13.9% | 
26 | Oc1ccc2ccccc2c1N=Nc1nccs1 |  | 3.55 µM (active)

Row | Structure (SMILES) | activity, negative = inhibition | Potency
27 | COc1ccc(NC(=O)COc2ccc(C(=O)c3ccc(F)cc3)cc2)cc1S(N)(=O)=O | -23.6% | 
28 | COc1ccc(C(=O)NC2CCCc3c2cnn3-c2cccc(C)c2C)c(OC)n1 (stereo unspecified) |  | 12.6 µM (active)
29 | CCCCCN(C(=O)CCC(=O)OCC(=O)NCc1ccc(OC)cc1)c1c(N)n(CCCC)c(=O)[nH]c1=O | -1.25% | 
30 | Cc1ccc(-c2cc(C(F)(F)F)n3ncc(C(=O)N4CCCCC4c4cccnc4)c3n2)cc1 (stereo unspecified) | -3.74% | 
31 | CCNC(=O)CCc1nc(-c2ccc(C)cc2)no1 | 4.81% | 
32 | CCN(CC)S(=O)(=O)c1ccc(C(=O)N2CCN(C3=NS(=O)(=O)c4ccccc43)CC2)cc1 | -3.34% | 
33 | CC(C)CC(=O)NC(=S)Nc1cc(C(=O)O)ccc1Cl | -1.81% | 
34 | COc1cccc(CN2CCN(Cc3ccc4cccc(F)c4n3)CC2CCO)c1 (stereo unspecified) | -27.6% | 
35 | O=C(Nc1ccccc1)Nc1nc2ccccc2s1 | -14% | 
36 | Brc1ccc2nc(N3CCCC3)sc2c1 | -10.3% | 
37 | N#CC(C#N)=CN=c1ccn(Cc2ccc(Cl)cc2Cl)cc1 | -4.82% | 
38 | CC1CC(C)(C)NC(=S)N1CCC(=O)N1CCN(Cc2ccccc2)CC1 (stereo unspecified) | -2.35% | 
39 | Fc1ccccc1Cn1cnc(NC(=S)NCCc2ccccc2)n1 | 0.0945% | 
40 | O=C(CSc1ncn[nH]1)Nc1nc(-c2cccc([N+](=O)[O-])c2)cs1 |  | 17.8 µM (active)
41 | O=C(Nc1ccn(Cc2ccccc2)n1)c1cccc(F)c1 | -24.1% | 
42 | C=CCn1c(C23CC4CC(CC(C4)C2)C3)n[nH]c1=S |  | 2.51 µM (active)
43 | NS(=O)(=O)c1ccccc1NC(=O)c1c(O)c2ccccc2[nH]c1=O | -8.36% | 
44 | O=C(O)CCC(=O)Nc1ccc(OCC2CCCO2)cc1 (stereo unspecified) | 2.4% | 
45 | CC(C)Nc1ccc(-n2nc3ccccc3[n+]2[O-])cc1 |  | 10 µM (active)
46 | Cc1cnc(C(=O)Oc2cccc(Cl)c2Cl)cn1 | -15.1% | 
47 | Oc1ccccc1C=NC1CCCCC1N=Cc1ccccc1O (stereo unspecified) | 5.08% | 
48 | Cc1ccccc1OCC(=O)Nc1ccc(S(=O)(=O)N2CCOCC2)cc1 | 9.7% | 
49 | COc1ccccc1NC(=O)/C=C/C(N)=O |  | 4.47 µM (active)
50 | COc1ccccc1NC(=O)CSc1nc2sc3c(c2c(=O)n1-c1ccccc1)CCN(C)C3 | 2.43% | 
51 | O=C(NCCc1ccccc1)C1CC1 | -4.59% | 
52 | CC1CN(S(=O)(=O)c2ccc(C(=O)Nc3sccc3C(N)=O)cc2)CC(C)O1 (stereo unspecified) | 2.1% | 

Row | Structure (SMILES) | activity, negative = inhibition | Potency
53 | O=C(CC1C(=O)NCCN1C(=O)c1ccc([N+](=O)[O-])cc1)Nc1cccc(Cl)c1 (stereo unspecified) | -9.4% | 
54 | CCN1CCc2c(C#N)c(NCc3ccccc3)nc(NCCO)c2C1 | 3.4% | 
55 | CCOC(=O)C1(Cc2cccc(OC)c2)CCCN(C(=O)CCSC)C1 (stereo unspecified) | -1% | 
56 | C=C(C)COc1ccc(-c2n[nH]c(C)c2-c2ccccc2OC)c(O)c1 |  | 14.1 µM (active)
57 | COc1cccc(Cn2c(=O)cnc3cncnc32)c1 | 5.12% | 
58 | CC(C)(C)NC(=O)C(=O)NN=C1CCCCCCC1 | 13.8% | 
59 | CCSc1nc2sc3c(c2c(=O)[nH]1)CC(C)(C)OC3 | 1.94% | 
60 | CC1CCCCN1C(=S)NCc1ccccc1 (stereo unspecified) | 22.1% | 
61 | C=CCNC(=S)NNc1ncnc2sc3c(c12)CC(C)(C)OC3 |  | 7.08 µM (active)
62 | CCOc1cc(/C=C(/C#N)c2ccc(Cl)cc2)cc(Cl)c1OCC(=O)O |  | 0.794 µM (active)
63 | NC(=O)Cc1ccc2c(c1)[nH]c1ccccc12 | -6.18% | 
64 | CCNC(=S)N1CCN(C(=O)c2ccco2)CC1 | -4.45% | 
65 | COc1ccc(CCNC(=O)C(=O)NCC2OCCN2S(=O)(=O)c2ccc(F)cc2)cc1OC (stereo unspecified) | 1.05% | 
66 | O=C(CCl)NNc1cccc(Cl)n1 | 4.76% | 
67 | COc1cccc(N(CC(=O)NCc2ccccc2)C(=O)CCC(=O)Nc2nccs2)c1 | 3.14% | 
68 | Cc1c(C)c2c(OCC(=O)NCCCO)cc3c(c2oc1=O)CCC(C)(C)O3 | 4.21% | 
69 | S=C(NCc1ccc(Cl)cc1)NC12CC3CC(CC(C3)C1)C2 |  | 3.16 µM (active)
70 | Cc1nc(/N=C(\N)NC(=O)NC2CCCCC2)nc2ccccc12 |  | 7.94 µM (active)
71 | Cc1ccc(SCc2c(C(=O)N/N=C/C3CC=CCC3)nnn2-c2nonc2N)cc1 (stereo unspecified) | -5.45% | 
72 | O=C(C1CC(=O)N(c2ccc(Br)cc2)C1)N1CCCC1 (stereo unspecified) | 2.91% | 
73 | CC(=O)c1c(-c2ccccc2)c2ccccc2[nH]c1=O | -12.5% | 
74 | COc1cccc(/C=C2\Sc3ccc(C(=O)NCC4CCCO4)cc3N(C)C2=O)c1 (stereo unspecified) | 6.5% | 
75 | Cc1[nH]n(C(N)=S)c(=O)c1N=Nc1ccc(Cl)cc1Cl |  | 2.82 µM (active)
76 | S=c1[nH]nc(-c2cc(-c3ccccc3)n[nH]2)n1/N=C/c1c2ccccc2cc2ccccc12 |  | 6.31 µM (active)
